According to PubChem BioAssay (NCATS):
Results filed as inconclusive are left out. Entries that show only a call come without a potency. Unmarked numbers belong to inactive results. Calls of active or inactive are those of the source. Calls come from the whole dose curve; as a rule, active = well fitted cell-killing curve with a large enough effect; inconclusive = small, poorly fitted or top-dose-only effect, or effect the other way; inactive = flat fitted curve, though single readings scatter.

system: Es-2; experiment: Primary qHTS to identify gynecologic anti-cancer compounds using libraries of approved drugs and bioactive compounds (AID 1345084); settings: Gynecologic cancer cell panel viability, ATPlite luminescence, 48 h; series mostly up to 57.5 µM; note: nearly all actives have a fitted effect of over 55% in size
Outline: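 Five-point cytotoxicity, 48 h drug exposure at 37 C, 5% CO2, on cells seeded 16 h beforehand. ATP content read by ATPlite luminescence.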
Potency is the fitted concentration of half-maximal effect.

SMILES | Potency | activity change, negative = cytotoxicity
CN(Cc1cccc(-c2ccncc2)c1)C(=O)Oc1ccc(-c2ccc(C(N)=O)cc2)cc1 | inactive | 
CN(C(=O)C(c1ccccc1)c1ccccc1)[C@H](CN1CC[C@H](O)C1)c1ccccc1 | inactive | 
C/C=C(\C)C(=O)OC1CC2C(CC=C3CC(OC4CC(OC)C(OC5CC(OC)C(OC6CC(OC)C(OC7CC(OC)C(O)C(C)O7)C(C)O6)C(C)O5)C(C)O4)CCC32C)C2(O)CCC(C(C)=O)C12C (stereo unspecified) |  | -0.231% [at 11.6 µM]
CN=C(NS(=O)(=O)c1ccc(Cl)cc1)N1C[C@H](c2ccccc2)C(c2ccc(Cl)cc2)=N1 | inactive | 
COC1CC(O[C@H]2CC[C@@]3(C)C(CCC4C3CC[C@]3(C)C(C5=CC(=O)OC5)CCC43O)C2)OC(C)C1OC1OC(COC2OC(CO)C(O)C(O)C2O)C(O)C(O)C1O (stereo partly specified) | 3.16 µM (active) | 
C[C@@H]1O[C@@H](OC2CCC3(C=O)C(CCC4C3CCC3(C)C(C5=CC(=O)OC5)C(O)CC43O)C2)[C@H](O)[C@H](O)[C@H]1O[C@@H]1O[C@H](CO)[C@@H](O)[C@H](O)[C@H]1O (stereo partly specified) | 6.31 µM (active) | 
Cc1c(N[C@@H](c2nnc(-c3ccc(C#N)cc3)o2)[C@H](C)O)ccc(C#N)c1Cl | inactive | 
CC12CCC3C(C1)c1c(cc(O)c(C(=O)c4ccccc4)c1OC3(C)C)O2 (stereo unspecified) | inactive | 
CN1C(=O)[C@@H](Cc2c[nH]c3ccccc23)N=C(c2ccccc2F)c2ccccc21 | inactive | 
CCCCCCC1C(=O)O[C@H](C)[C@H](NC(=O)c2cccc(NC=O)c2O)C(=O)O[C@@H](C)[C@@H]1OC(=O)CC(C)C (stereo partly specified) | 0.355 µM (active) | 
c1ccc([C@@H]2C[C@H]2NC2CCNCC2)cc1 | inactive | 
CC(C)[C@H]1OC(=O)[C@H](Cc2ccccc2)N(C)C(=O)[C@@H](C(C)C)OC(=O)[C@H](Cc2ccccc2)N(C)C(=O)[C@@H](C(C)C)OC(=O)[C@H](Cc2ccccc2)N(C)C1=O | inactive | 
C=C1C2(C)CC3C(C)(O)C4=CC(=O)OC(C)(C)C4=CCC3(C)C13C(=O)OC(C)C3(O)C2=O (stereo unspecified) | inactive | 
CN(C)[C@@H]1C(=O)C(C(N)=O)=C(O)[C@@]2(O)C(=O)C3=C(O)c4c(O)ccc(Cl)c4[C@@](C)(O)C3C[C@@H]12 (stereo partly specified) | inactive | 
CC(=O)O[C@H]1C[C@]2(O)[C@@H]3CC[C@@H]4C[C@@H](O)CC[C@]4(C)[C@H]3CC[C@]2(C)[C@H]1c1ccc(=O)oc1 | 0.1 µM (active) | 
CN1CCC2=C(C1)c1ccccc1Cc1ccccc12 | inactive | 

SMILES | Potency | activity change, negative = cytotoxicity
CCOc1ccc(Oc2ccc(OCc3cc(F)ccc3F)cc2)c(N)c1 | inactive | 
CCN1C[C@]2(COC)CC[C@H](O)[C@@]34C5C[C@@H]6[C@@H](OC)C[C@@](OC(C)=O)(C5[C@@H]6OC(C)=O)[C@H]([C@H](OC)C23)[C@@H]14 (stereo partly specified) | inactive | 
CC(C)[C@H](NC(=O)c1nn(Cc2ccc(F)cc2)c2ccccc12)C(N)=O | inactive | 
CCCN(CCC)[C@@H]1CCc2ccc3[nH]c(C#N)cc3c2C1 | inactive | 
Cc1ccc2c(c1)[C@H]1CN(C)CC[C@H]1N2C(=O)CSc1nnnn1-c1ccc(Cl)cc1 | inactive | 
C[C@]12CC[C@H](O)C[C@@H]1CC[C@@H]1[C@@H]2CC[C@]2(C)C(=O)CC[C@@H]12 | inactive | 
CC(=O)OC[C@]12[C@H](OC(C)=O)C(=O)[C@@H]3[C@@H](O)[C@@]14O[C@@]3(C)COC(=O)c1cccnc1[C@@H](C)[C@H](C)C(=O)O[C@@H]([C@H](OC(C)=O)[C@@H]2OC(C)=O)[C@]4(C)O | inactive | 
C#C[C@]1(O)CC[C@H]2[C@@H]3CC[C@H]4Cc5nc6nc7ccccc7n6cc5C[C@]4(C)[C@H]3CC[C@@]21C | inactive | 
CN1C(=O)N(c2ccc(C#N)c(C(F)(F)F)c2)C(=O)[C@@]1(CO)c1ccccc1 | inactive | 
CCCCCn1cc(C(=O)Oc2cccc3cccnc23)c2ccccc21 | inactive | 
C[C@]12CC[C@H](O)C[C@@H]1CC[C@@H]1[C@@H]2CC[C@]2(C)[C@@H](C3=CC(=O)OC3)CC[C@]12O | 8.91 µM (active) | 
C[C@]12CC[C@H](O)C[C@@]1(O)CC[C@@H]1[C@@H]2CC[C@]2(C)[C@@H](c3ccc(=O)oc3)CC[C@]12O | inactive | 
COC(=O)C12C(=O)C(C)(O)C(=O)C1(C)C(C)=CC1C34CCC(OC3=O)C(C)(C)C4CCC12C (stereo unspecified) | inactive | 
CC1=CC2OC3CC(O)[C@](C)([C@@]2(C)C(O)C1=O)[C@]31CO1 (stereo partly specified) | 8.91 µM (active) | 
CN1Cc2c(ccc3c2OCO3)[C@@H]2[C@H]1c1cc3c(cc1C[C@@H]2O)OCO3 | 4.47 µM (active) | 
